Reference: article PMC5700166
Residue numbers refer to the chain shown, from its start.

Assays:
Assay in all cases: protein-binding microarray (PBM); PBM: ~300 nM protein, 6 mM HEPES pH 7.8, 80 mM KCl, 0.5 mM EDTA, 0.5 mM EGTA, 6% glycerol, 35 ng/ul poly-dIdC, 1% milk, 1 h, room temperature; Ap Aiptasia and Nv Nematostella (sea anemones) / Co Capsaspora / Aq Amphimedon (sponge) / Dm Drosophila / Hu human; RHD is the Rel homology domain; high values mean tight binding
Conditions in all cases: dsDNA, one strand shown
GST-Ap-NF-kB RHD = molecular target: T1, GST-Ap-NF-kB RHD (Exaiptasia pallida (Aiptasia), UniProt A0A913YAJ5 2-422)
T1 sequence: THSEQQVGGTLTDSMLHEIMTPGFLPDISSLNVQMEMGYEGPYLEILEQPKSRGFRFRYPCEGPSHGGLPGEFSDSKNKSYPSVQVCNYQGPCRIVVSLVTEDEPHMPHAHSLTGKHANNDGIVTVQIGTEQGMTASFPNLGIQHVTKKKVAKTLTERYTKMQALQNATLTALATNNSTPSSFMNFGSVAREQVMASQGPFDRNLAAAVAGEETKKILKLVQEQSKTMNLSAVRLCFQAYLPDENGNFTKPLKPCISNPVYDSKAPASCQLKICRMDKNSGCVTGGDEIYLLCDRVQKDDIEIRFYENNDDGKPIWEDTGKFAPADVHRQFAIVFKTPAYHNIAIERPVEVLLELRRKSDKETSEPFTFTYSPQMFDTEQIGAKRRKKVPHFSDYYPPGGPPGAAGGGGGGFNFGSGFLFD

[1] = molecular target: T2, GST-Nv-NF-kB (Cys allele) (Nematostella vectensis, UniProt E5G601 2-411)
T2 sequence: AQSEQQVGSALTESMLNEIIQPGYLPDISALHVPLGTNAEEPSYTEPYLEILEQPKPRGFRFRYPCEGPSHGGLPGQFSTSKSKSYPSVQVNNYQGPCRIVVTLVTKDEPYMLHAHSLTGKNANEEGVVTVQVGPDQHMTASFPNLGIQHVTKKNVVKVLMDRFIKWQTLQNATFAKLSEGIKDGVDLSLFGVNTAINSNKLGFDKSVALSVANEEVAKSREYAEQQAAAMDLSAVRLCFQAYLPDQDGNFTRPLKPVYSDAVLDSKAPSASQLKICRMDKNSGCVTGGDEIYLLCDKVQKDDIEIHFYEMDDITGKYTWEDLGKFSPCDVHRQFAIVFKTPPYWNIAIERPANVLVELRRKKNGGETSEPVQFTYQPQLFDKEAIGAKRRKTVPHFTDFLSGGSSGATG

[2] = molecular target: T3, GST-Nv-NF-kB (Ser allele) (Nematostella vectensis, UniProt A7UNT2 2-411)
T3 sequence: T2 sequence with Q21R, C66S, S207N, E215Q, V217A, E225K, A268E, D399E

GST-Co-NF-kB = molecular target: T4, GST-Co-NF-kB (Capsaspora owczarzaki, UniProt F1ARL5 200-546)
T4 sequence: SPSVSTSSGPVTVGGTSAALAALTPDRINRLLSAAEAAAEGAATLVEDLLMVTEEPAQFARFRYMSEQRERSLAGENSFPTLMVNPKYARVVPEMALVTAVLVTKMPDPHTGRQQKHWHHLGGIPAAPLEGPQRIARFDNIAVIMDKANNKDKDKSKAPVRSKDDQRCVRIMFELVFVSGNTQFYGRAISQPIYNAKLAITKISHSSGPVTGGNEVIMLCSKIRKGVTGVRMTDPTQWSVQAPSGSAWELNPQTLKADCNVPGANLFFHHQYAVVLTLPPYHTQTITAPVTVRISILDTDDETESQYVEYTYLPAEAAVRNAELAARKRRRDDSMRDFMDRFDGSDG

GST-Dm-Relish = molecular target: T5, GST-Dm-Relish (Drosophila melanogaster, UniProt Q94527 99-473)
T5 sequence: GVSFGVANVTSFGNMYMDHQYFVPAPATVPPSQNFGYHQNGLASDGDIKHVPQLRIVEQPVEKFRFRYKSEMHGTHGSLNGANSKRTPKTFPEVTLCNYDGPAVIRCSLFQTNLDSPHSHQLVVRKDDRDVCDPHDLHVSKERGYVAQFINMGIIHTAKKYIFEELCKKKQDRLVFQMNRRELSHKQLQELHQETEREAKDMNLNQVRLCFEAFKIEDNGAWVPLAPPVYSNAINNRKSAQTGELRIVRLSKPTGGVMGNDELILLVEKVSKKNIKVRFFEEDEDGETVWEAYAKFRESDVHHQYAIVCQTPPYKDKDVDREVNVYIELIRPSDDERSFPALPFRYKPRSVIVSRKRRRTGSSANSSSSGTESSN

GST-Aq-NF-kB = molecular target: T6, GST-Aq-NF-kB (Amphimedon queenslandica, UniProt A9Y5G7 2-389)
T6 sequence: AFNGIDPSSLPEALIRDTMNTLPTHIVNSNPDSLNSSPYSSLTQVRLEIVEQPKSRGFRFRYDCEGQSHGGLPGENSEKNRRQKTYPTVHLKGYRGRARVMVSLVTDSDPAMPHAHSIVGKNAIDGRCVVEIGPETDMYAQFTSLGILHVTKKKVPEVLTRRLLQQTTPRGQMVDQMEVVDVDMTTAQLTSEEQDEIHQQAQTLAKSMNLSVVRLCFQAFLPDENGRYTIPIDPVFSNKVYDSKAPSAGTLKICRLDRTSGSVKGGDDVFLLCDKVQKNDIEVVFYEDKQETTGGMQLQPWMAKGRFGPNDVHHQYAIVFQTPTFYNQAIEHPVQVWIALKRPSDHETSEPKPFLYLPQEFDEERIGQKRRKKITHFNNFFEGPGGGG

GST-Hu-p50 = GST-Hu-p50 (Homo sapiens, UniProt P19838 7-356)
Chain of GST-Hu-p50 (P19838 7-356): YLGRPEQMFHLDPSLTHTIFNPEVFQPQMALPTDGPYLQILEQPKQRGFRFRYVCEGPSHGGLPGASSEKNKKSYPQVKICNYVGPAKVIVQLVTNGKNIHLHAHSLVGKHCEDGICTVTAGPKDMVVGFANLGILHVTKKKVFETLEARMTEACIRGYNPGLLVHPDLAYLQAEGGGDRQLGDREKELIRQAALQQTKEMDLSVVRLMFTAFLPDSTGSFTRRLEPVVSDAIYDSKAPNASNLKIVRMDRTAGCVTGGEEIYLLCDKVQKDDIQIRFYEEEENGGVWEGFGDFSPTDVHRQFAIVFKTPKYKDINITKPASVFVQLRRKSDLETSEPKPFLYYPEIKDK

Sequence	binding signal (GST-Ap-NF-kB RHD)	binding signal [1]	binding signal [2]	binding signal (GST-Co-NF-kB)	binding signal (GST-Dm-Relish)	binding signal (GST-Aq-NF-kB)	binding signal (GST-Hu-p50)
CCGATTAACATCAAATGTTCCCCTGATGTTAATCGGGTCTTGATTCGCTTGACGCTGCTG	5.58 z-score	6.77 z-score	7.62 z-score	9.87 z-score	5.59 z-score	6.21 z-score	4.41 z-score
CCGATTAACATCAAAAAAACCCCTGATGTTAATCGGGTCTTGATTCGCTTGACGCTGCTG	9.17 z-score	10 z-score	9.69 z-score	3.62 z-score	9.78 z-score	8.79 z-score	7.76 z-score
CCGATTAACATCACAGATTCCCCTGATGTTAATCGGGTCTTGATTCGCTTGACGCTGCTG	7.65 z-score	9.02 z-score	10.7 z-score	7.14 z-score	6.17 z-score	5.96 z-score	6.28 z-score
CCGATTAACATCAAAATCCCCCGTGATGTTAATCGGGTCTTGATTCGCTTGACGCTGCTG	9.02 z-score	9.33 z-score	10.1 z-score	8.56 z-score	9.89 z-score	7.76 z-score	8.02 z-score
CCGATTAACATCAAAAATTACCCTGATGTTAATCGGGTCTTGATTCGCTTGACGCTGCTG	4.2 z-score	7.43 z-score	7.03 z-score	4.09 z-score	6.42 z-score	6.93 z-score	5.22 z-score
CCGATTAACATCAAAATCTCCCCTGATGTTAATCGGGTCTTGATTCGCTTGACGCTGCTG	8.53 z-score	7.57 z-score	8.79 z-score	7.3 z-score	4.44 z-score	6.41 z-score	5.85 z-score
CCGATTAACATCAGGAATTCCCCTGATGTTAATCGGGTCTTGATTCGCTTGACGCTGCTG	11.7 z-score	12.5 z-score	11.7 z-score	7.64 z-score	9.99 z-score	11.5 z-score	7.74 z-score
CCGATTAACATCAACGGATTCCCTGATGTTAATCGGGTCTTGATTCGCTTGACGCTGCTG	2.31 z-score	3.57 z-score	3.98 z-score	2.89 z-score	5.42 z-score	2.97 z-score	1.77 z-score
CCGATTAACATCACCACCCCCCCTGATGTTAATCGGGTCTTGATTCGCTTGACGCTGCTG	4.06 z-score	3.75 z-score	3.44 z-score	3.56 z-score	4.58 z-score	3.75 z-score	4.06 z-score
CCGATTAACATCACAAAGTCCCCTGATGTTAATCGGGTCTTGATTCGCTTGACGCTGCTG	7.77 z-score	7.32 z-score	7.65 z-score	2.97 z-score	7.95 z-score	6.4 z-score	6.44 z-score
CCGATTAACATCAAATCCCCCCGTGATGTTAATCGGGTCTTGATTCGCTTGACGCTGCTG	8.26 z-score	7.22 z-score	6.8 z-score	7.74 z-score	8.05 z-score	6.07 z-score	6.44 z-score
CCGATTAACATCAAAATATTCCCTGATGTTAATCGGGTCTTGATTCGCTTGACGCTGCTG	6.25 z-score	7.36 z-score	7.68 z-score	4.81 z-score	4.34 z-score	6.27 z-score	4.33 z-score
